# ALR inh: blocks human ALR sulfhydryl oxidase activity. 290,000 tested, 3.8% active. purified ALR, DTT oxidation, H2O2 HRP-luminol luminescence. P55789. inhibition, % (test concentration not listed). AID 485317;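 active = mean replicate inhibition above about 79%, with every replicate also reaching it, limit read from the data; inconclusive = only one of the two criteria met; inactive = mean below limit and not every replicate reaching it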
# Target sequence (P55789 whole entry, looked up): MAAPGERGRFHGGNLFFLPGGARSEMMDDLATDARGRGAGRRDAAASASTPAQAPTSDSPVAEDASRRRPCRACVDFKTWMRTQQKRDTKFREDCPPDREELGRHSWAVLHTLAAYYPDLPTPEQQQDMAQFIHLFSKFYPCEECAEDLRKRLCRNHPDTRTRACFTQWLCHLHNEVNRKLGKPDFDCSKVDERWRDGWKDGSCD
# AI-2 QS modul: modulates the Vibrio harveyi AI-2 quorum sensing system; Vibrio harveyi JMH597 AI-2 luminescence/OD600 ratio, 9 h; stronger effect = lower value; strain lacks LuxN and CqsS sensors; 0 = neutral-control median; activity change, % at 7.5 µM; 300,000 tested, 0.4% active; AID 2094; in the data active = activity change below about -75%, passing the limit was not always enough; inconclusive = no clear call, values can overlap the other calls;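 note: luminescence divided by OD600 gain over 9 h not by final OD600 alone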
# HIF act: HIF pathway transcriptional activation; U2OS HRE-luciferase reporter, luminescence; normalized: DMSO 0%, desferrioxamine 100%; activation, % at 7.5 µM (by protocol); 300,000 tested, 0.32% active;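 active = mean activation of at least 10% of the iron chelator positive control signal, with at least half of replicates also reaching 10%; inconclusive = mean and replicate majority disagree about reaching 10%; inactive = mean and most replicates under 10%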
# Mot1-301 SUMO: blocks SUMOylation pathway, rescuing yeast Mot1-301 growth. S. cerevisiae Mot1-301 growth rescue, ATP luminescence, 38.5C; percent above DMSO median, 100 means doubled. growth rescue, % at 18.8 µM. 320,000 tested, 1% active. AID 2716;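 active = every valid replicate shows activation above 250% relative to neutral control wells; inactive = the rest, any valid replicate at or below 250%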;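 note: OY570 slx delta 5 strain wells were the positive control but not used for scaling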
# An asterisk follows results filed as active; ? = inconclusive; . = no result given. Rows were chosen to be rich in hits. Some 4.8% of all compounds tested hit in one or more screens of this group.
SMILES,ALR inh,AI-2 QS modul,HIF act,Mot1-301 SUMO
O=C1C(Nc2ccccc2)=C2CCCC=C2N1c1ccccc1,102*,18,1,236
C=CCc1c(C)nc(SCC(N)=O)[nH]c1=O,-3,-2,0,-6
Cc1ccc2c(=O)n3c(nc2c1)C(CC(C)C)NC(=O)c1ccc(Cl)cc1-3 (stereo unspecified),-3,.,.,10
O=C(CNS(=O)(=O)c1ccc([N+](=O)[O-])cc1)N/N=C\c1ccc(O)cc1,99*,22,0,54
COc1ccc(C2Nc3ccccc3NC3=C2C(=O)CC(C)(C)C3)cc1O (stereo unspecified),.,15,-1,4
O=C(NNc1ccc(-c2csnn2)cc1)c1ccccc1C(F)(F)F,98*,21,-1,-4
CC(C(=O)N1CCc2ccccc21)N(C)CC(=O)Nc1cccc(F)c1 (stereo unspecified),.,.,.,-10
CCOCCCN(C(=O)c1snc(C(N)=O)c1N)C(C(=O)NCCC(C)C)c1ccc(Cl)cc1 (stereo unspecified),-3,1,0,15
O=C(NCCn1cccn1)C1CCC(=O)N(CCc2cccc(F)c2)C1 (stereo unspecified),-10,19,0,163
CCN=c1scc(-c2ccc3c(c2)NC(=O)CO3)n1N=C1CCCC1,91*,13,0,1
Cc1nnc(SCC(=O)c2ccc(Cl)cc2)n(N)c1=O,99*,.,.,3
O=C(NCc1cccnc1)C(=O)NCC(c1ccco1)N1CCN(c2ccc(F)cc2)CC1 (stereo unspecified),86*,-17,0,-8
COc1ccc(C(=O)N/N=C/C2CC=CCC2)cc1OC (stereo unspecified),93*,-1,0,12
CCCCCCCCCC[N+](C)(C)CC/C=C1/c2ccccc2Sc2ccc(Cl)cc21,-1,?,0,72
CN1c2ccccc2C(O)=C(C(=S)Nc2ccc(F)c(Cl)c2)S1(=O)=O,96*,42,0,-14
O=C(CSc1n[nH]c(-c2cccs2)n1)N1CCCC1,0,.,.,1
COc1ccc(C)cc1NC(=O)c1cc(S(=O)(=O)N2CCCCC2)ccc1N1CCOCC1,-4,.,.,6
CN(c1cccc(Cl)c1)S(=O)(=O)c1cccc(C(=O)NCc2ccncc2)c1,-5,.,.,22
O=S(c1ccc2ccccc2c1)c1cnns1 (stereo unspecified),99*,.,.,12
O=C(CSc1nnc2n1CCCCC2)Nc1ccc(N2CCOCC2)cc1,86*,23,0,-31
COc1ccc(CCNC(=O)c2ccc3c(c2)N(Cc2ccc(C)cc2)CCS3)cc1OC,-1,14,0,-17
CCCn1c(=O)c(C(=O)NNC(=O)c2ccccc2Cl)c(O)c2ccccc21,16,9,0,35
CC(=O)Nc1ccc(NC(=O)c2ccc(-c3ccc([N+](=O)[O-])cc3)o2)cc1,-31,23,-1,-5
Cc1cc(C)c(C(=O)NNC(=O)c2cccnc2)c(C)c1,-3,17,0,11
Cc1cc(C)cc(S(=O)(=O)c2cn(C)c3cc(N4CCN(C)CC4)c(F)cc3c2=O)c1,1,-3,0,-4
SMILES,ALR inh,AI-2 QS modul,HIF act,Mot1-301 SUMO
CCC(C)c1ccccc1N1CC(C(=O)Nc2ccc(C)c(S(=O)(=O)N3CCOCC3)c2)CC1=O (stereo unspecified),-13,14,0,-9
COCc1n[nH]c(=S)n1-c1ccccc1,58,23,0,40
Cc1ccc(S(=O)(=O)N2CCN(C(=O)c3ccccc3)C2C(C)C)cc1 (stereo unspecified),.,6,.,279*
c1ccn(-c2ccc(N3CCOCC3)cc2)c1,22,34,1,340
CCCCNCCOCCOc1ccc(Cl)cc1Br,-7,6,0,6
COC(=O)c1cc(NC(=S)Nc2cc(Cl)cc(Cl)c2)cc(C(=O)OC)c1,1,26,0,-8
O=C(CSc1c[nH]c2ccccc12)NCc1ccc2c(c1)OCO2,98*,15,44*,12
O=S(=O)(NC1=NCCCCC1)c1ccc2sc(NS(=O)(=O)c3ccc4ccccc4c3)nc2c1,87*,-14,0,-3
O=C(CSc1cnc2ccccc2n1)c1ccc(F)cc1,97*,15,1,-1
O=c1c2ccccc2nc(COc2ccccc2)n1/N=C/c1cc([N+](=O)[O-])ccc1O,19,15,11*,-3
O=C(O)c1ccccc1Nc1ccc([N+](=O)[O-])cc1C(=O)O,.,14,14*,-7

# From PubChem
